In the library only some 1.3% were active in any assay of this set; here they are far more common.
MEP2 TOR yeast = yeast TOR pathway MEP2-GFP modulation | S. cerevisiae MEP2-GFP strain, flow cytometry GFP, 3 h; 100% = DMSO control level | GFP response vs DMSO, % at 10 µM | 330,000 tested, 0.51% active;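 active means GFP response versus DMSO above a set limit, roughly screen mean plus 3 SD, cut at about 180% in these data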;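 further: median GFP fluorescence of the barcode-gated MEP2-GFP cells per well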
Efflux pump inh = blocks antifungal efflux pumps in multiplex yeast assay; inhibition, % at 10 µM; 330,000 tested, 0.44% active; S. cerevisiae Candida pump triplex, Nile Red efflux;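 active means plate passing quality check with inhibition over a set limit, or well fluorescence over plate mean plus 4 SD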;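 further: Nile Red retained in pooled yeast measured as flow cytometry median fluorescence; 0% = buffer negative control and 100% = Enniatin B positive control; higher means more Nile Red kept so more efflux inhibition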
CIT2-GFP yeast = yeast TOR pathway CIT2-GFP modulation | S. cerevisiae CIT2-GFP strain, flow cytometry, 3 h; 100 means same as DMSO wells | GFP response vs DMSO, % at 10 µM | 320,000 tested, 0.065% active;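 active means GFP response relative to DMSO above a set limit, near the screen mean plus 3 SD, cut at about 150% in these data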;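 further: ratio of well median GFP fluorescence to mean of DMSO wells on the plate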
LAP4-GFP MLPCN = alters LAP4-GFP fluorescence in TOR pathway yeast screen. S. cerevisiae LAP4-GFP multiplex, flow cytometry GFP, 3 h; median GFP as percent of DMSO wells. GFP response vs DMSO, % at 10 µM. 320,000 tested, 0.34% active. AID 2023;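 active means GFP response vs DMSO above a set limit, about the screen mean plus 3 SD, cut at about 150% in these data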
RPL19A-GFP yeast = yeast TOR pathway RPL19A-GFP modulation | 330,000 tested, 0.3% active | percent response vs DMSO, % at 10 µM | S. cerevisiae RPL19A-GFP strain, flow cytometry, 3 h; stronger effect = lower value | AID 2025;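 active means percent response vs DMSO below 50%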;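 further: median channel GFP fluorescence of the barcoded RPL19A-GFP strain; ratio of sample median GFP to plate DMSO average so 100% = DMSO; lower means less RPL19A-GFP as with rapamycin TOR inhibition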
AGP1-GFP MLPCN = modulators of TOR pathway AGP1-GFP in S. cerevisiae; GFP response vs DMSO, % at 10 µM; S. cerevisiae AGP1-GFP multiplex flow cytometry, 3 h; GFP as percent of DMSO wells; AID 2066; 320,000 tested, 0.02% active;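 active means GFP response relative to DMSO above a set limit, near screen average plus 3 SD, cut at about 150% in these data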;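 further: median GFP channel fluorescence of the gated AGP1 strain per well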
LAP4-GFP pick2 = yeast LAP4-GFP modulation, second cherry pick. shares compounds with LAP4-GFP MLPCN. S. cerevisiae LAP4-GFP strain, flow cytometry GFP, 3 h. GFP response vs DMSO, % at 10 µM. 590 tested, 20% active;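 active means GFP signal as percent of the solvent control above about 150%, meaning raised reporter expression, limit read from the data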;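 further: ratio of well median GFP fluorescence to plate DMSO mean so 100% = DMSO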
MEP2-GFP pick2 = second confirmation of modulators of TOR reporter MEP2-GFP in yeast | shares compounds with LAP4-GFP MLPCN | S. cerevisiae MEP2-GFP strain, flow cytometry GFP, 3 h | GFP response vs DMSO, % at 10 µM | 590 tested, 10% active | AID 2622;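 active means GFP signal above 150% of the solvent control wells, that is a rise of more than half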;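 further: median channel GFP fluorescence of all gated yeast cells per well; ratio of median GFP to plate DMSO average so 100% = DMSO level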
RPL19A GFP CP2 = second confirmation of modulators of TOR reporter RPL19A-GFP in yeast | S. cerevisiae RPL19A-GFP strain, flow cytometry GFP, 3 h; stronger effect = lower value; 100% means same as DMSO wells | GFP response vs DMSO, % at 10 µM | 590 tested, 3% active | shares compounds with LAP4-GFP MLPCN;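 active means under 65% GFP response relative to DMSO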;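 further: median GFP channel fluorescence per well over the all cells gate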
CIT2 GFP CP2 = second confirmation of modulators of TOR reporter CIT2-GFP in yeast. shares compounds with LAP4-GFP MLPCN. S. cerevisiae CIT2-GFP strain, flow cytometry GFP, 3 h; DMSO control wells read 100%. GFP response vs DMSO, % at 10 µM. 590 tested, 8% active;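 active means GFP response vs DMSO above about 150%, limit read from the data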;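 further: median green fluorescence per well over all gated yeast cells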
AGP1 GFP CP2 = reconfirmed modulator of AGP1-GFP TOR reporter in yeast; shares compounds with LAP4-GFP MLPCN; S. cerevisiae AGP1-GFP strain, flow cytometry GFP, 3 h; percent response vs DMSO, % at 10 µM; 590 tested, under 10 active;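 active means over 150 percent of DMSO response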;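 further: median GFP channel fluorescence over all cells without mother daughter split; sample median GFP divided by mean DMSO control so 100% equals DMSO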
Yeast autofluor = yeast s288c autofluorescence artifact, counter-screen | S. cerevisiae s288c, 520 nm autofluorescence, flow cytometry, 3 h; stronger effect = higher value; zero means same as solvent-only cells | fluorescence change (kMESF span) at 33 µM | AID 2757 | shares compounds with LAP4-GFP MLPCN | 610 tested, under 10 active;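 active means fluorescence span over the dose series, or activity score, above about 33, limit read from the data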
Yeast autofl DR = yeast s288c autofluorescence artifact in dose response; AID 488829; 110 tested, under 10 active; fluorescence change (span) at 33 µM; S. cerevisiae s288c parental, compound autofluorescence, flow cytometry, 3 h; shares compounds with LAP4-GFP MLPCN;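 active means fluorescence change span, or the activity score built from it, above 25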
TORC1 bypass gr = wildtype yeast growth loss with TORC1 bypass cells unaffected; 120 tested, under 10 active; growth rating (0-3) at 30 µM; shares compounds with LAP4-GFP MLPCN; S. cerevisiae BY4741 spot growth rating, 48-72 h; stronger effect = lower value;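 active means growth rating at most 1 for wild type yeast while the TORC1 bypass strain still grows fully, rated 3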
Active calls of the source: *; ? = inconclusive; . = not tested or not shown.

SMILES	MEP2 TOR yeast	Efflux pump inh	CIT2-GFP yeast	LAP4-GFP MLPCN	RPL19A-GFP yeast	AGP1-GFP MLPCN	LAP4-GFP pick2	MEP2-GFP pick2	RPL19A GFP CP2	CIT2 GFP CP2	AGP1 GFP CP2	others
COc1cccc(-c2cc(Nc3cc(C)[nH]n3)nc(NCc3ccccc3)n2)c1	.	.	.	.	.	.	.	.	.	.	.	TORC1 bypass gr=3
CN(CC(=O)Nc1ccccc1C(F)(F)F)CC(=O)N1CCCCCC1	96.0	0.1	92.9	92.9	99.1	95.8	.	.	.	.	.
Cc1ccc(-n2nnnc2SCc2ccc(C(=O)O)cc2)cc1C	96.9	0.3	99.4	102.1	104.3	79.3	.	.	.	.	.
CCn1c(O)c(N=NC(=O)C(O)c2ccccc2)c2ccccc21 (stereo not given)	102.3	0.0	96.5	105.6	98.7	100.8	.	.	.	.	.
CC(=O)c1c(N2CCCC2)[nH]c(-c2ccccc2)nc1=S	96.6	-0.1	102.5	99.4	98.3	100.1	.	.	.	.	.
COC(=O)CCc1c(COC(C)=O)[nH]c(C(=O)OCc2ccccc2)c1C	104.2	0.0	103.8	95.7	102.4	98.4	.	.	.	.	.
O=C(CN1CCCC1)Nc1cc(C(F)(F)F)ccc1Cl	98.3	0.0	102.7	96.5	93.7	101.3	.	.	.	.	.
CCOC(=O)CS(=O)(=O)c1nc(-c2ccccc2)cc(C(F)(F)F)n1	131.1	0.0	83.6	179.6*	87.6	115.3	.	.	.	.	.	Yeast autofluor=0.41;Yeast autofl DR=0.16;TORC1 bypass gr=3
COc1ccc(-n2nc(C(=O)NCC(=O)Nc3ccc(F)cc3)c3ccccc3c2=O)cc1	94.9	0.0	92.9	92.6	98.0	92.5	.	.	.	.	.
c1ccc(-c2sc3ccccc3c2-c2ccc(OCCN3CCCC3)cc2)cc1	94.6	-0.3	85.3	118.8	88.7	92.7	.	.	.	.	.
Cc1ccc(N2C(=O)c3cccc4c([N+](=O)[O-])ccc(c34)C2=O)c2cccnc12	103.9	0.1	92.3	115.5	99.9	88.8	.	.	.	.	.
O=C(C#Cc1cccc([N+](=O)[O-])c1)c1ccccc1	103.3	-0.1	82.2	171.3*	88.3	92.7	.	.	.	.	.	Yeast autofluor=0.71
Nc1ccccc1C#CC(=O)c1ccccc1	117.7	-0.1	96.0	227.7*	85.2	121.0	179.4*	143.2	85.6	121.0	130.8	Yeast autofluor=0.5
O=c1c2cc(Cl)ccc2nc(-c2ccc([N+](=O)[O-])cc2)n1O	95.7	-0.1	75.6	134.5	64.5	79.4	157.7*	153.1*	45.6*	144.8	75.4	Yeast autofluor=0.3
COC(=O)/C=C/c1ccc(-n2cncn2)cc1	101.8	-0.1	103.1	95.2	101.6	97.5	.	.	.	.	.
CCN1C(=O)c2cccc3c(S(=O)(=O)N(C(=O)c4ccncc4)c4ccc(OC)cc4)ccc1c23	99.4	-0.2	88.1	88.5	106.0	94.2	.	.	.	.	.
CC(C)CN1CCN(Cc2cnc(-c3ccc(Cl)cc3)nc2)CC1CCO (stereo not given)	152.3	0.0	86.5	96.5	62.0	80.9	102.9	111.5	100.4	98.4	102.5
Cc1cccc(-n2ncc(C(=O)NC3CCCC3)c2C2CCN(C(=O)OC(C)(C)C)CC2)c1	98.5	0.1	99.5	98.8	99.1	104.7	.	.	.	.	.
CC(=O)Oc1ccc(N2C(=O)C3C4C=CC(O4)C3C2=O)cc1 (stereo not given)	98.3	0.0	100.3	118.2	98.5	100.2	.	.	.	.	.	Yeast autofluor=0.1
O=C1NC(=Nc2ccccc2Cl)S/C1=C\c1cccc([N+](=O)[O-])c1	82.2	0.1	78.6	151.6*	89.2	71.3	142.3	98.2	92.5	121.0	82.7
COc1ccc(CCN2CC(C(=O)OCC(=O)Nc3c(C)nn(-c4ccccc4)c3C)CC2=O)cc1OC (stereo not given)	103.9	0.0	105.0	101.7	103.0	102.0	.	.	.	.	.
CC(=O)c1ccc(OCc2cc(C(=O)N(C)Cc3ccccn3)no2)cc1	111.7	0.0	118.6	86.8	131.3	109.8	.	.	.	.	.
O=C1ON=C(c2ccccc2)/C1=C/c1ccco1	97.7	-0.1	72.8	169.0*	91.2	79.8	.	.	.	.	.	Yeast autofluor=1.92;Yeast autofl DR=0.73;TORC1 bypass gr=3
Cc1cc(=O)oc2c3c(cc(OCC(=O)NCc4ccccc4)c12)OC(C)(C)CC3	94.1	-0.2	97.1	103.9	94.7	96.6	.	.	.	.	.
O=C(NN=Cc1cccc([N+](=O)[O-])c1)c1cc(-c2cccnc2)nc2ccccc12	93.2	-0.2	99.0	97.5	97.2	99.8	.	.	.	.	.
Cc1ccc(C(=O)/C=C\C(=O)c2ccc(C)cc2)cc1	88.5	-0.1	67.0	167.5*	96.8	83.9	120.2	113.1	101.9	135.7	99.4
COc1ccc2nc(C)c(C(N)=O)cc2c1	?	-0.2	85.2	?	?	?	.	.	.	.	.
CC(C)(C)OC1NS(=O)(=O)OCC1NCOC(Cl)(Cl)Cl (stereo not given)	88.2	0.0	100.6	105.0	97.2	92.2	.	.	.	.	.
COc1cc([N+](=O)[O-])cc(/C=N/NC(=O)CSc2nnc(-c3ccccc3)n2C)c1O	97.8	-0.2	105.4	95.5	100.1	106.5	.	.	.	.	.
Cc1cc(N)n(Cc2cccs2)n1	102.9	-0.2	101.0	90.9	98.4	99.3	.	.	.	.	.

Screening data from PubChem.
